Laboratory results reported in PubChem BioAssay AID504462 (Sanford-Burnham Center for Chemical Genomics, 2011).
Where “and” joins values, the source holds several entries; their conditions need not be identical. Identical values can stand only once. The campaign covered roughly 340,000 compounds. About 1,700 (0.5%) were called active. No stated cut-off is given here; in the data, active means inhibition above about 40%; inactive means the rest. Only a selection was taken, and actives are over-represented in it overall.

target: Cysteine protease ATG4B (Homo sapiens) (UniProt Q9Y4P1); assay: blockers of ATG4B cysteine protease activity – biochemical, fluorescence, uHTS, primary screen (AID 504462); details: ATG4B cleavage of LC3-PLA2, NBD-HPC fluorescence, 1 h; at 8.33 µM; hits give high values
Sequence (Q9Y4P1 whole entry, looked up): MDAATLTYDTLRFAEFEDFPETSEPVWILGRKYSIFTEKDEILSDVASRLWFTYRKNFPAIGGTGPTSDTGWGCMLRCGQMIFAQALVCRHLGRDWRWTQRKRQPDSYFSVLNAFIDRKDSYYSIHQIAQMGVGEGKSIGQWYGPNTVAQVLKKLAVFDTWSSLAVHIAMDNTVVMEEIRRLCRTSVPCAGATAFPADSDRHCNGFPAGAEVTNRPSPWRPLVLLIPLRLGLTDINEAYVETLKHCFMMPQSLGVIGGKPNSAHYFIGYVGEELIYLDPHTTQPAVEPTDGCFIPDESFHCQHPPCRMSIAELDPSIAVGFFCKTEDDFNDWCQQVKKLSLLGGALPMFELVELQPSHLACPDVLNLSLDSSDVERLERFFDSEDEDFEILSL

inhibition, inactive:
O=C(Nc1cccc2c1CCCC2)c1ccc(F)cc1 9.34%
CCc1ccc(/C=C2\SC(N3CCOCC3)=NC2=O)cc1 -5.05%
CCOC(=O)c1c(C)oc2ccc(OCC(=O)N(CC)CC)cc12 -8.98%
C=CCN1C=C2C(=O)C(C)(OC(=O)CCc3ccccc3)C(=O)C=C2C=C1c1ccc(C#N)cc1 (configuration not stated) -3.06%
CCc1nn(-c2cc(Oc3cccc4ccccc34)nc(-c3ccccc3)n2)c(N)c1C#N -7.41%
O=C(c1ccncc1)N1CCN(S(=O)(=O)c2cccc([N+](=O)[O-])c2)CC1 -1.28%
CCOc1cccc(/C=N/N2C(=O)CSC2=S)c1O -2.71%
COc1ccc(NC(=O)C2CCC(CNc3c(N4CCCCC4)c(=O)c3=O)CC2)c(OC)c1 (configuration not stated) 26.1%
CCC(C)(C)n1nnnc1C(c1cccs1)N1CCN(c2nc3ccccc3s2)CC1 (configuration not stated) 1.17%
CO/N=C/c1ccc(N2CCN(C(=O)c3cccc(Cl)c3)CC2)c([N+](=O)[O-])c1 -0.58%
CSC1=NCCN1C(=O)Cc1cccc2ccccc12 -4.14%
CC(C)CC(=O)NC(=S)Nc1ccc(F)cc1F 0.36%
Cc1nc(SCC(=O)N2CC(=O)Nc3ccccc32)c2c(C)c(C)sc2n1 26.7%
C[C@@H]1ON(C)[C@H]2C[C@H]3c4cc(N5CCN(C)CC5)ccc4CCN3C(=O)[C@@H]12 -6.52%
Cc1ccc(C(=O)C[n+]2cc(-c3ccccc3)n3c2CCCCC3)cc1 10.8% and 3.23%
CSc1nc(-c2ccco2)nn1C(=O)c1ccccc1Cl 0.74%
Cc1c(Cl)cccc1NC(=O)CC1SC(=NCC2CCCO2)NC1=O (configuration not stated) 1.67%
O=C(CNC(=O)c1ccccc1)NCC(=O)OCc1ccc(Cl)cc1 -3.69%
N#CCC(=O)N/N=C/c1cn(Cc2ccc3ccccc3c2)c2ccccc12 -9.5%
O=C(c1cnn(-c2ccc(Cl)cc2)c1)c1ccccc1O 14.8%
O=C(COC(=O)c1cc(=O)[nH]c2ccccc12)Nc1nc(-c2cccc(Br)c2)cs1 -32.4%
Cn1c(=O)cc(SCC(=O)N2CCCC2)c2cc(Cl)ccc21 -13.1%
CC(=O)c1c(C)[nH]c(C(=O)NCCCN2CCCC2)c1C -3.1%
COc1ccc(/C=C2\SC(=O)N(CCC(=O)NCCCn3ccnc3)C2=O)cc1 3.21%
CCSC(C)CC1C/C(=N/O)c2c(C)noc2C1 (configuration not stated) -1.06%
Cc1c([N+](=O)[O-])c(N)nn1C -3.74%
Cn1c(=O)c2c(SCC(=O)N3CCOCC3)nc(C3CC3)nc2n(C)c1=O -4.88%
CC(C)CCn1c(=O)c2c(nc3n2CCCN3Cc2ccccc2)n(C)c1=O 3.87%
Cc1ccc(CNC(=O)CSc2nnc3c(n2)[nH]c2ccc(F)cc23)cc1 -1.66%
O=C(OCc1cc(Cl)ccc1OC(F)F)c1cccnc1 -2.74%
CCOC(=O)c1cnn(Cc2ccccc2Cl)c1N -5.17%
O=C(O)C1=NN(c2c(F)c(F)cc(F)c2F)C(=O)CC1 -1.19%
NC(=O)C1CCN(C(=O)c2ccc(F)c(S(=O)(=O)N3CCOCC3)c2)CC1 0.71%
CCCc1ccc(C(=O)[C@@H]2[C@@H](C(C)=O)N3c4ccc(F)cc4C=C[C@@H]3[C@@]23C(=O)Nc2ccccc23)cc1 7.49%
Nc1c(Cl)cc(S(N)(=O)=O)cc1S(N)(=O)=O 3.68%
CC(C)(C)OC(=O)NCCCCCC(=O)N/N=C/c1coc2ccccc2c1=O 14.7%
CCCN(CCC)CCCNC(=O)CNC(=O)c1nn(-c2ccc(OC)cc2)c(=O)c2ccccc12 7.71%
CCc1ccc2c(c1)C1(NN=C(c3ccccc3)S1)C(=O)N2 (configuration not stated) 12.8%
Cn1nc(C(C)(C)C)c(NC(=O)c2sccc2Cl)c1C(C)(C)C 8.72%
O=C(O)c1ccc([N+](=O)[O-])cc1Sc1ccsc1 5.83%
COc1ccc2c(c1)C(c1cccs1)=NNC(c1cccnc1)=N2 0.69%
O=C(Nc1ccccc1Cl)N1CCN(c2ccc3nncn3n2)CC1 -9.87%
C#CCOCCOCCOCCNc1nc(N2CCN(C(=O)Cn3cc(CCO)nn3)CC2)nc(N2CCN(C(=O)Cn3cc(CCCN=C(N)N)nn3)CC2)n1 -2.83%
Cc1ccc(C(=O)Nc2c(C#N)c(C)c(C)n2Cc2ccccc2)cc1 15.5%
Cc1cc(NC(=O)c2ccco2)c(=O)n(Cc2c(F)cccc2Cl)c1 4.88%
COc1ccc(C(CNCC(=O)Nc2ccccc2F)N(C)C)cc1 (configuration not stated) 9.81%
COc1ccc(OC)c2c(N)c(C#N)c(C(F)(F)C(F)(F)F)nc12 3.2%
CCCCN(C(=O)CSCC(=O)Nc1ccc(OC)cc1)c1c(N)n(CCC)c(=O)[nH]c1=O -1.8%
CCCCCc1c(C)nc(N2CCN(Cc3ccc4c(c3)OCO4)CC2)[nH]c1=O -0.63%
CC(C)Cc1ccc(C(C)C(=N)N)cc1 (configuration not stated) 8.66%
CCOC(=O)C1=C(C)N(C[C@@H]2CC[C@@H](Cc3ccc(-c4ccccc4)cc3)O2)C(=O)NC1c1ccc([N+](=O)[O-])cc1 (some centres not stated) 1.26%
COC(=O)[C@H](Cc1ccccc1)NC(=O)[C@@H]1C[C@H]1[C@@H](NC(=O)OCc1ccccc1)c1ccccc1 3.57%
CCc1ccc(N(CC(=O)Nc2sc3c(c2C(=O)OC)CCCC3)S(C)(=O)=O)cc1 -5.39%
O=C(Nc1cccn(Cc2ccccc2Cl)c1=O)NC1CCCCC1 -3.28%

inhibition, active:
COC(=O)N/N=C/c1cn(CCCOc2ccc(C)cc2)c2ccccc12 40.3%
O=C1C(=O)N(CC2COc3ccccc3O2)c2ccccc21 (configuration not stated) 72.1%
Cc1ccc(Nc2ccc(C(N)=O)cc2[N+](=O)[O-])cc1 66.7%
Cc1cccc(NC(=S)Nc2ccc(Cl)c(Cl)c2)c1 41.4%
Cc1cccc(C)c1N1C(=O)CN(Cc2ccccc2)C1=S 82.4%
Cc1ccc(-n2c(SCC(=O)N/N=C/C=C/c3ccccc3[N+](=O)[O-])nc3ccccc3c2=O)cc1 54.4%
CC1CCN(C(=O)c2ccc(CSc3ccc(Cl)cc3)cc2)CC1 44%
Cc1ccc(NC(=O)CC2S/C(=N/N=C3\CCCc4ccccc43)NC2=O)cc1 (configuration not stated) 41.3%
CCc1ccc2c(c1)C(c1ccc([N+](=O)[O-])cc1)=NNC(c1ccccc1)=N2 61%
CCCc1nc2c(c(=O)c3ccccc3n2C)c(=O)n1C1CCCCCC1 41.3%
O=C(COC(=O)c1cc2c(s1)CCCC2)NCc1ccccc1Cl 40.4%
Cc1nc2ccccc2c(-c2ccccc2)c1C(=O)c1ccccc1 80%
COc1ccc(C)cc1S(=O)(=O)N(CC(=O)Nc1cccc([N+](=O)[O-])c1)c1ccc(C)cc1 88.8%
